Hits are enriched below; roughly 0.51% of the tested compounds scored in any of these assays.
E coli growth-1 = reduces bacterial viability in AddAB counter-screen; E. coli V3065 growth, OD600 absorbance, 18 h; inhibition, % at 11.9 µM; 330,000 compounds, 0.27% hits;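 active means inhibition above the campaign's mean inhibition across all tested compounds plus 3 SD, cut at about 9.9% in these data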;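 further: uninfected addAB+ strain grown without phage in ampicillin broth; 0% = DMSO wells and 100% = ciprofloxacin 0.95 µg/ml wells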
AddAB inh = less growth of phage-infected E. coli with AddAB; E. coli expressing H. pylori AddAB, absorbance growth; 330,000 compounds, 0.29% hits; inhibition, % at 11.9 µM; in the data active means inhibition above about 12%;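 further: 0% = vehicle wells of infected cells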
E coli growth-2 = inhibitors of Escherichia coli growth | OD600, 23 h; stronger effect = lower value | OD600 absorbance (test concentration not listed) | 330,000 compounds, 0.21% hits | AID 1053175;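 active means OD600 absorbance below the run mean of sample wells minus 3.6 SD, in any replicate, cut at about 0.56 in these data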
Tat transport = inhibitors of E. coli Tat protein transport | E. coli MC4100 TorA-mCherry Tat export, fluorescence | inhibition, % at 10 µM | 340,000 compounds, 0.036% hits;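 active means mean replicate inhibition at least 50% and at least half of replicates individually reaching 50%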;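 further: exported cargo escapes ClpAP degradation while cytoplasmic cargo is degraded and loses fluorescence; 0% = median of neutral control wells and 100% = median of NaSCN control wells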
phage Ecoli inh = E. coli growth loss with phage present | growth absorbance | inhibition, % at 11.9 µM | 360,000 compounds, 0.26% hits | AID 651602; in the data active means inhibition above about 11%
AddAB confirm = growth loss of T4-infected E. coli expressing H. pylori AddAB, confirmed; inhibition, % at 11.9 µM; shares compounds with AddAB inh; 880 compounds, 64% hits; E. coli V3065 expressing H. pylori AddAB, T4 phage, OD; T4 phage with gene 2 nonsense mutations; AID 488942;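 active means mean inhibition above a set limit taken from the earlier primary screen, cut at about 13% in these data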;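 further: higher means less bacterial growth since AddAB block lets phage replicate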
RecBCD counter = AddAB counter-screen: growth loss of RecBCD+ E. coli infected with mutant T4 phage; shares compounds with AddAB inh; E. coli V66 + mutant T4 phage, OD growth; inhibition, % at 11.9 µM; 880 compounds, 73% hits;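 active means mean inhibition above the mean of solvent-only control wells plus 3 SD, cut at about 4% in these data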;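 further: optical density read after an 18 h incubation at 37 °C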
bact viab count = counter-screen: bacterial growth inhibition; shares compounds with AddAB inh; AID 488956; 880 compounds, 35% hits; inhibition, % at 11.9 µM; bacterial viability, absorbance (AddAB counterscreen); in the data active means inhibition above about 25%
* marks the source's active call; other numbers are inactive results; i = inactive; ? = inconclusive; / = no result shown.

SMILES | E coli growth-1 | AddAB inh | E coli growth-2 | Tat transport | phage Ecoli inh | AddAB confirm | RecBCD counter | bact viab count
Cc1cc(C)cc(NC(=O)Cn2cc3c(n2)CCCCC3)c1 | -1 | 2 | 0.77 | / | / | / | / | /
CC(=O)Nc1cccc(C(=O)NCCc2ccco2)c1 | 12* | 12* | 0.66 | -22 | 8 | 7 | 10* | 8
Oc1ccc(C=NNc2ccc(C(F)(F)F)cn2)cc1O | / | / | 0.64 | / | / | / | / | /
CC(=NNC(N)=S)C1=CCC2C3CC[C@H]4CC(O)CC[C@]4(C)C3CC[C@]12C (some centres undefined) | / | / | 0.72 | / | / | / | / | /
Cc1cc(SCC(=O)N/N=C/c2ccc(O)c(O)c2O)c(C)cc1Br | 18* | 16* | / | 3 | 17* | 12 | 10* | 1
O=C1C(Nc2ccccc2)=C/C(=N/S(=O)(=O)c2cccs2)c2ccccc21 | 3 | 17* | / | 13 | / | 1 | 4.7* | -4
OC(c1cccc(F)c1)c1ncc(-c2ccc3ccccc3c2)[nH]1 (centres undefined) | / | / | / | / | 2 | / | / | /
O=C(NCc1ccccc1)C1CC1C(NP(=O)(c1ccccc1)c1ccccc1)c1ccccc1 (centres undefined) | / | / | 0.71 | / | / | / | / | /
CCOC(=O)CN=C1CC(C)(C)CC2=C1Sc1ncnc(N(C)C)c1N2 | 43* | 20* | 0.71 | -4 | / | 1 | 1 | -1
O=[N+]([O-])c1cc([N+](=O)[O-])c2cccnc2c1Oc1ccccc1O | -10 | 5 | 0.69 | 2 | 1 | / | / | /
CC(C)(C)c1ccc(-c2n[nH]c(=S)n2N=Cc2ccncc2)cc1 | / | / | 0.66 | / | / | / | / | /
COc1ccc([N+](=O)[O-])cc1NC(=O)C(C)OC(=O)C1CCC1 (centres undefined) | 95* | 98* | 0.62 | -11 | 0 | -3 | -2 | -5
CCn1ncc(C=NNC(=O)c2cc(-c3ccc(C)cc3C)nc3ccccc23)c1C | / | / | 0.74 | / | / | / | / | /
CC(=O)NC(c1ccc(C)cc1)c1cc([N+](=O)[O-])c2cccnc2c1O (centres undefined) | 1 | 1 | 0.68 | -9 | 1 | / | / | /
Cc1ccc(OCc2cc(C(=O)NCc3cn4ccccc4n3)no2)cc1C | 2 | 4 | 0.64 | 2 | 4 | / | / | /
Cc1ccc(C=NNC(=O)Cn2cnc3ccccc32)cc1 | / | / | 0.63 | / | / | / | / | /
CCN1/C(=C/C=C/c2sc3ccccc3[n+]2CC)Sc2ccccc21 | 9 | 13* | / | i | / | 61* | 9.1* | 14
Cc1nc2ccc(Cc3ccc4nc(C)[nH]c4c3)cc2[nH]1 | 9 | 16* | 0.68 | 2 | 8 | 8 | 5.8* | 5
CC1CN(C(C)CO)C(=O)Cc2cc(NC(=O)Nc3ccc4c(c3)OCO4)ccc2OC1CN(C)S(=O)(=O)c1cccs1 (centres undefined) | / | / | 0.67 | / | / | / | / | /
CCn1cc(C(=O)NC(C)C)c(=O)c2cc(F)c(N3CCN(C(=O)c4ccco4)CC3)cc21 | 82* | 89* | 0.087* | 9 | 5 | 99* | 1 | 35*
O=C(CSc1nc2ccccc2[nH]1)Nc1ccc2c(c1)CCC2 | 7 | 18* | 0.61 | -17 | 5 | 3 | 5.2* | 3
Cc1ccc(NC(=O)Cn2cnc3ccccc32)cc1C | 14* | 14* | 0.68 | -14 | 7 | 20* | 14* | 11
Cc1ncc([N+](=O)[O-])n1CCOC(=O)c1ccccc1 | 1 | 2 | 0.63 | 5 | 1 | / | / | /
COC(=O)c1cc(C(=O)OCC(=O)N(C)C2CCS(=O)(=O)C2)cc([N+](=O)[O-])c1 (centres undefined) | 12* | 22* | 0.7 | 0 | 1 | -2 | -1 | -2
O=C(O)c1cn(-c2ccc(N3CCCC3)c(F)c2)c2c(F)c(F)c(F)cc2c1=O | 17* | 22* | 0.46* | -8 | 0 | 21* | -2 | 5
SMILES | E coli growth-1 | AddAB inh | E coli growth-2 | Tat transport | phage Ecoli inh | AddAB confirm | RecBCD counter | bact viab count
CCOC(=O)C1=C(C)NC2=C(C(=O)c3ccccc32)C1c1ccc([N+](=O)[O-])o1 (centres undefined) | 12* | 26* | 0.63 | 1 | 6 | 32* | 2 | 15
C#CCNC(=O)C1=CC(c2ccc(Br)cc2)C(CCCO)C(OCC)O1 (centres undefined) | / | / | 0.63 | / | / | / | / | /
COC(=O)[C@@]1(Cc2ccc(OC)cc2)C2c3cc(C(=O)N4CCCC4)n(CCn4cc([N+](=O)[O-])nc4C)c3CC2CN1C(=O)c1ccccc1 (some centres undefined) | / | / | 0.74 | / | / | / | / | /
Cc1ccc(S(=O)(=O)N2C(c3ccc4c(c3)OCO4)CC=C(C(=O)O)C2c2ccc(Cl)cc2)cc1 (centres undefined) | / | / | 0.72 | / | / | / | / | /
COc1ccc(C(C)=NNC(=O)c2nnn(-c3nonc3N)c2-c2ccccc2)cc1 | / | / | 0.72 | / | / | / | / | /
CN1CCN(C(=O)C2=CC(c3ccc(C(F)(F)F)cc3)CC(OCCCCO)O2)CC1 (centres undefined) | / | / | 0.63 | / | / | / | / | /
CCCCCCCCC[n+]1cccc2c3ccccc3ccc21 | 16* | 15* | 0.49* | -12 | / | 9 | 6.6* | 7
O=C(O)CC1SC(=NN=Cc2ccc(Br)cc2)N(c2ccccc2)C1=O (centres undefined) | / | / | 0.7 | / | / | / | / | /
COC(=O)c1cc(=O)n(CCc2ccccc2)c(=Nc2ccc(F)cc2)s1 | 99* | 99* | 0.79 | 4 | 2 | 0 | 1 | -2
C#CCNC(=O)C(Cc1ccc(C(=O)c2ccccc2)cc1)NC(=O)OC(C)(C)C (centres undefined) | / | / | 0.7 | / | / | / | / | /
O=C(c1ccccc1)c1c2c(cc3sc4ccccc4[n+]13)-c1cccc3cccc-2c13 | 5 | 16* | 0.48* | 7 | 7 | 89* | 1 | 19
CN(C)CCCNC(=O)c1ccc(-c2cc(O)c3ncccc3c2)cc1 | 6 | 6 | 0.61 | 5 | 3 | / | / | /
O=C(NC(=S)NNC(=O)c1ccccc1O)c1ccc(F)cc1 | 16* | 13* | 0.72 | 5 | 10 | 15* | 18* | 16
O=C(C[n+]1cccc(C(=O)NN=Cc2cccc([N+](=O)[O-])c2)c1)c1ccccc1 | / | / | 0.65 | / | / | / | / | /
Cc1ccc(C)c(/C=C/C(=O)c2ccccc(=O)c2O)c1 | 12* | 15* | 0.67 | -1 | 8 | 2 | 6.5* | -1
CO[C@@]1(NC(=O)CSCC#N)C(=O)N2C(C(=O)O)=C(CSc3nnnn3C)CSC21 (some centres undefined) | / | / | 0.6 | / | / | / | / | /
CCC[C@@H](CN1CCC[C@H]1CN1C(N)=NC[C@@H]1Cc1ccccc1)N1C[C@@H]([C@H](C)CC)N(CCCC2CCCC2)C1=N | 22* | 26* | / | 96* | / | 14* | 13* | 11
CCOC(=O)c1c(C)nc(C)c2c(=O)oc3ccccc3c12 | 99* | 98* | 0.69 | 8 | 1 | -3 | -2 | -3
C#CCNC(=O)C1=CC(c2ccc3c(c2)OCO3)CC(OCCCCO)O1 (centres undefined) | / | / | 0.64 | / | / | / | / | /
Cc1ccccc1-c1nc(CN2CCC(C(=O)O)CC2)c(C)o1 | 6 | 20* | 0.7 | ? | 1 | 4 | 1 | -3

Bioassay records as filed in PubChem BioAssay.
